Results on eight compounds are retold here after PubChem BioAssay (NCATS).

In experiment [1] the target is Glucocorticoid receptor (Homo sapiens) (UniProt P04150). Kind of experiment: qHTS assay for small molecule agonists of glucocorticoid receptor signaling (AID 588532; active = well fitted curve in the direction sought with a large enough effect in the signal ratio, with a control signal flat; the % refers to the signal ratio;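 also: 100% = dexamethasone at 0.1 µM and 0% = DMSO only wells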). To be noted: HeLa MMTV-bla, beta-lactamase ratio, agonist, 18 h; stronger effect = higher value; percent of dexamethasone control, DMSO zero. The method in brief: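 Stimulation of a glucocorticoid response element-driven beta-lactamase gene was measured in HeLa cells. Responses were scaled between DMSO basal and 0.1 uM dexamethasone, then fitted for half-maximal stimulation.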
Glucocorticoid receptor (Homo sapiens), sequence (P04150 whole entry, looked up): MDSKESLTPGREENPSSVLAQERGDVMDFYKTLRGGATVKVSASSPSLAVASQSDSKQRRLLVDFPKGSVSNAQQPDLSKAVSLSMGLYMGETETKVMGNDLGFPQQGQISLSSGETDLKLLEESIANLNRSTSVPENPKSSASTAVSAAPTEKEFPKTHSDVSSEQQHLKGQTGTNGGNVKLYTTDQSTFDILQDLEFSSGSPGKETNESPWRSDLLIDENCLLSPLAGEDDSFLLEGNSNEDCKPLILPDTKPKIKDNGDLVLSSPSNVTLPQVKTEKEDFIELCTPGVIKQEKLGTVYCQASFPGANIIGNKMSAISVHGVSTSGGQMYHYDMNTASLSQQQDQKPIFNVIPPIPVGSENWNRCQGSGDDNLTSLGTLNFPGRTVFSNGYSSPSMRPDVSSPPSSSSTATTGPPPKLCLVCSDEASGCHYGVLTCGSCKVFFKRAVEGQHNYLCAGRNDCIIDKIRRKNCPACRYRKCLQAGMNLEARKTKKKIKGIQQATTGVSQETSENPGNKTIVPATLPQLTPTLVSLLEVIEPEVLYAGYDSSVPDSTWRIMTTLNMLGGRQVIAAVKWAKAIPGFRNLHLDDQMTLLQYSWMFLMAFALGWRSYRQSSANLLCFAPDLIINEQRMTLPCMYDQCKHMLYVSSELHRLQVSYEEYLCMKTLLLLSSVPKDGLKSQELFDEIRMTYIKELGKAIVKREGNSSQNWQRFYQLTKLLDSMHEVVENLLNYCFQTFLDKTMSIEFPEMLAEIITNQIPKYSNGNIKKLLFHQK
A general note: In qHTS, concentration-response curves come from the screen itself.

Experiment [2] has the same target. As to the kind of experiment: qHTS assay for small molecule antagonists of glucocorticoid receptor signaling (AID 588533; active = well fitted inhibition curve with a large enough effect in the signal ratio, with a control signal flat, not every such curve was filed as active; the % refers to the signal ratio;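 also: cells stimulated with 2 nM dexamethasone as agonist; % is scaled to controls: 0 for no effect and ±100 for the full control effect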). In a few lines: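 Antagonist-mode qHTS: compound titrations added to GRE-bla HeLa cells, then dexamethasone 2 nM final; 18 h, 37 C. CCF4 FRET fluorescence normalized to dexamethasone and DMSO; IC50 from Hill fit.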
Experiment [3] is described as follows: qHTS assay for small molecule antagonists of peroxisome proliferator-activated receptor delta signaling (AID 588535; active = well fitted inhibition curve with a large enough effect in the signal ratio, with a control signal flat, not every such curve was filed as active; the % refers to the signal ratio;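 as to max response: cells co-treated with a PPAR-delta agonist as stimulator during compound exposure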). The note with it: HEK293T PPARd-UAS-bla, beta-lactamase FRET ratio, 18 h; 460 nm channel. The method in brief:
(§1)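 Reporter: UAS-bla under PPAR-delta response element, HEK293T host. Medium: 2% charcoal/dextran FBS. Dosing: titration, 18 hrs, 37 C. Detection: CCF4, 2 hrs RT, 405 ex/460 and 530 em.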

In experiment [4] the target is Peroxisome proliferator-activated receptor delta (Homo sapiens) (UniProt Q03181). Described as above. In a few lines: as §1
Peroxisome proliferator-activated receptor delta (Homo sapiens), sequence (Q03181 whole entry, looked up): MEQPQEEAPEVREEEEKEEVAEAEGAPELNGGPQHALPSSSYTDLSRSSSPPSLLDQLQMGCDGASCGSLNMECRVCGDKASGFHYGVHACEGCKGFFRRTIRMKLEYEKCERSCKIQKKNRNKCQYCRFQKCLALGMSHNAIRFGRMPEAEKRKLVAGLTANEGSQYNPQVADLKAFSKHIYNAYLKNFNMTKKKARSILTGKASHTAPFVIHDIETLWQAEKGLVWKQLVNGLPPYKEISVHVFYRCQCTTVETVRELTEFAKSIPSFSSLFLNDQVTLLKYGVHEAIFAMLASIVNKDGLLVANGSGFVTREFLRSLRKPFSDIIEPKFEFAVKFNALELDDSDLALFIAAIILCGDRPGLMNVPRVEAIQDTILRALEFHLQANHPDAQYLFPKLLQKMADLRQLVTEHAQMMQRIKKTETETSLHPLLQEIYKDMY
For experiment [5], the target named is Peroxisome proliferator-activated receptor gamma (Homo sapiens) (UniProt P37231). Kind of experiment: qHTS assay for small molecule agonists of peroxisome proliferator-activated receptor gamma signaling (AID 588536; active = well fitted curve in the direction sought with a large enough effect in the signal ratio, with a control signal flat, not every such curve was filed as active; the % refers to the signal ratio;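 also: 0% = DMSO basal wells and 100% = rosiglitazone at 2 µM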). The method in brief: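 HEK293 UAS-bla reporter line, 1% charcoal/dextran FBS; titration, 16 h, 37 C; CCF4 loading 2 h RT; fluorescence 460/530 nm. Normalized to rosiglitazone 2 uM = 100%, DMSO = 0%.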
Peroxisome proliferator-activated receptor gamma (Homo sapiens), sequence (P37231 whole entry, looked up): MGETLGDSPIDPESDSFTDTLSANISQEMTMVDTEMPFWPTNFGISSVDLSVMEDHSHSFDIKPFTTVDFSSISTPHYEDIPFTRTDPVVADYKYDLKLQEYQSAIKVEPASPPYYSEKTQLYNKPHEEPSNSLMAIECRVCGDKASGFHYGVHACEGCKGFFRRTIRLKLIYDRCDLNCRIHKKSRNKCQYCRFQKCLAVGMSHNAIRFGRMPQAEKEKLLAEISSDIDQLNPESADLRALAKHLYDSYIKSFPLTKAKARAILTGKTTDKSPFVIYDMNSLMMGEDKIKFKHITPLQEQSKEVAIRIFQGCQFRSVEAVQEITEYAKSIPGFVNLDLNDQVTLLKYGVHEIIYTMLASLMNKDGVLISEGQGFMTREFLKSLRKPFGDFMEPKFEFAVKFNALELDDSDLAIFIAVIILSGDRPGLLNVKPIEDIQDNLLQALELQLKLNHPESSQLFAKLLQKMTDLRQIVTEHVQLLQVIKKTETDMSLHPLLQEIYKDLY

The target is the same in experiment [6]. As to the kind of experiment: qHTS assay for small molecule antagonists of peroxisome proliferator-activated receptor gamma signaling (AID 588537; active = well fitted inhibition curve with a large enough effect in the signal ratio, with a control signal flat, not every such curve was filed as active; the % refers to the signal ratio; also: potency is read from the fitted curve at half-maximal effect). In a few lines:
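We seeded GeneBLAzer HEK293 reporter cells at 3000 per well, allowed 6-6.5 h attachment at 37 C, then co-treated with test compound titrations and 50 nM rosiglitazone overnight (16 h). Inhibition was quantified from 460/530 nm emission ratios.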

The target of experiment [7] is Vitamin D3 receptor (Homo sapiens) (UniProt P11473). Kind of experiment: qHTS assay for small molecule antagonists of vitamin D receptor signaling (AID 588541; calls by dose curve;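 also: receptor activated by calcitriol during compound treatment; series mostly up to about 77 µM; % is scaled to controls: 0 for no effect and ±100 for the full control effect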). The method in brief: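 VDR-UAS-bla HEK293T cells (2000/well, 2% charcoal-stripped FBS) were treated with titrated compounds plus 1-alpha,25-dihydroxyvitamin D3 (50 nM or 3 nM final) for 16 h at 37 C. CCF4 beta-lactamase fluorescence was read; Hill fits gave IC50.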
Vitamin D3 receptor (Homo sapiens), sequence (P11473 whole entry, looked up): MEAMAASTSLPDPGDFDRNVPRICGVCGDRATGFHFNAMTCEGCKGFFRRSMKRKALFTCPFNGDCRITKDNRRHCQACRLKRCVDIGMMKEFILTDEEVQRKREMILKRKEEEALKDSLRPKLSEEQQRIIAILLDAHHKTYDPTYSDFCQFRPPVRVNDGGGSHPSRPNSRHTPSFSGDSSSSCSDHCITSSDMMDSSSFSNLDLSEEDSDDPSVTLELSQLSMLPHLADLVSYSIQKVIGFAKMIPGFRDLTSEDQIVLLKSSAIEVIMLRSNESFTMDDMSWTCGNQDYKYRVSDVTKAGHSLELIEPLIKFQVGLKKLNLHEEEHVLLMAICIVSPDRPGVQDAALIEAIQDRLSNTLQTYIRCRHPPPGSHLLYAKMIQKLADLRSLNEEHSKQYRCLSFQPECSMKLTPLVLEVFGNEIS

The nature of experiment [8]: qHTS assay for small molecule agonists of retinoid X receptor alpha signaling (AID 588544; calls by dose curve;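 as to activation: 0% = DMSO basal wells and 100% = reference agonist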). The note with it: HEK293T RXRa-UAS-bla, beta-lactamase reporter, 18 h; 530 nm emission.
For experiment [9], the target named is Retinoic acid receptor RXR-alpha (Homo sapiens) (UniProt P19793). The description is as above.
Retinoic acid receptor RXR-alpha (Homo sapiens), sequence (P19793 whole entry, looked up): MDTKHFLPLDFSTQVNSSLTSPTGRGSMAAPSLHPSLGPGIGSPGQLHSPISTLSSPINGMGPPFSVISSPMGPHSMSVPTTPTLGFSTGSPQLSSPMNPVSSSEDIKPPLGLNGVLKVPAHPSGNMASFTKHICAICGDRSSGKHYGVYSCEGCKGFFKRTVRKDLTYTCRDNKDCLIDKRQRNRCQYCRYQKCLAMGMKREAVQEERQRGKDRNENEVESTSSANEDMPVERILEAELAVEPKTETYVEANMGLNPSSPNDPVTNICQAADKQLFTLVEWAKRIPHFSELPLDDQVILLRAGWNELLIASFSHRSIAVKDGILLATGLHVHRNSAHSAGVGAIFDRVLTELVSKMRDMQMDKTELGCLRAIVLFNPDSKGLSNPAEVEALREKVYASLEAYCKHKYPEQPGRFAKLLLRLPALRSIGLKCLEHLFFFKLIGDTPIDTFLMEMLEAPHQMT
Experiment [10] concerns the target Thyroid hormone receptor beta (Homo sapiens) (UniProt P10828). Kind of experiment: qHTS assay for small molecule agonists of thyroid hormone receptor beta signaling (AID 588545; calls by dose curve). In a few lines:
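Agonist-mode beta-lactamase reporter assay, HEK 293 cells, 2% charcoal/dextran FBS; cells plated 4 hrs, compound 18 hrs at 37 C, CCF4 2 hrs RT. Normalized to 10 nM T3 (100%) and DMSO (0%); Hill fit gives EC50, efficacy.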

Experiment [11] is described as follows: qHTS assay for small molecule antagonists of retinoid X receptor alpha signaling (AID 588546; active = well fitted inhibition curve with a large enough effect in the signal ratio, with a control signal flat, not every such curve was filed as active; the % refers to the signal ratio;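 also: cells stimulated with 9-cis-retinoic acid as agonist; % is scaled to controls: 0 for no effect and ±100 for the full control effect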). To be noted: HEK293T RXRa-UAS-bla, beta-lactamase ratio, antagonist mode; measured here: W530 green channel, cytotoxicity proxy. In a few lines: (§2)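 Beta-lactamase reporter inhibition, read as CCF4 fluorescence ratio (ex 405, em 460/530 nm) after 2 h at RT. HEK293T UAS-bla cells, 2500/well, were stimulated with 9-cis-RA at 500 or 100 nM final alongside test compound for 18 h at 37 C.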

Experiment [12] deals with Retinoic acid receptor RXR-alpha (Homo sapiens) (UniProt P19793). Described as above. The note with it: HEK293T RXRa-UAS-bla, beta-lactamase ratio, antagonist mode. The method in brief:
as §2

For experiment [13], the target named is Thyroid hormone receptor beta (Homo sapiens) (UniProt P10828). Kind of experiment: qHTS assay for small molecule antagonists of thyroid hormone receptor beta signaling (AID 588547; active = well fitted inhibition curve with a large enough effect in the signal ratio, with a control signal flat, not every such curve was filed as active; the % refers to the signal ratio; also: potency is read from the fitted curve at half-maximal effect;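 as to activity change % (negative = inhibition): cells stimulated with 0.4 nM T3 agonist during compound exposure; series mostly up to about 77 µM; % is scaled to controls: 0 for no effect and ±100 for the full control effect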). The note with it: TR-UAS-bla HEK293, beta-lactamase ratio, antagonist mode, 18 h. The method in brief: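 TR-UAS-bla GripTite HEK293 cells in 2% charcoal/dextran FBS medium were preincubated 4 h at 37 C, given compound (0.59 nM to 92 uM) plus 0.4 nM T3 (final) for 18 h, then CCF4 for 2 h at RT; Hill fit gave IC50.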
Thyroid hormone receptor beta (Homo sapiens), sequence (P10828 whole entry, looked up): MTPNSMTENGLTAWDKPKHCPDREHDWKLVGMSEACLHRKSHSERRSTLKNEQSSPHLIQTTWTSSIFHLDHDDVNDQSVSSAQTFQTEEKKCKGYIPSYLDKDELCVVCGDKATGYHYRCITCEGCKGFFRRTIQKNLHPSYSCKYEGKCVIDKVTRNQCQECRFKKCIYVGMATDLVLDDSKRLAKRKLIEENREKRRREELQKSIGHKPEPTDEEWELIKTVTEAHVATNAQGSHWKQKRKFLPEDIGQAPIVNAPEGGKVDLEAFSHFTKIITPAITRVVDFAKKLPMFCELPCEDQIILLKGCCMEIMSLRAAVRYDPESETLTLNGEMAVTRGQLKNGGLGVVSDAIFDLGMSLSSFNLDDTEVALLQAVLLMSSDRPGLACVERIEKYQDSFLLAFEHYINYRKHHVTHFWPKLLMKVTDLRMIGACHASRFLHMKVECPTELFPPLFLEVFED

The target in experiment [14] is Luciferin 4-monooxygenase (Photinus pyralis) (UniProt P08659). As to the kind of experiment: Biochemical firefly luciferase enzyme assay for NPC (AID 624030). Also: nearly all actives have a fitted effect of over 70% in size. Also: potency is read from the fitted curve at half-maximal effect. In a few lines: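 Counter-screen for direct inhibition of the luciferase enzyme by approved-drug library compounds, run at 10 nM enzyme in 50 mM Tris acetate (final). Luminescence was read within 5 min of enzyme-buffer addition and normalized to PTC124 versus DMSO (0%).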
Luciferin 4-monooxygenase (Photinus pyralis), sequence (P08659 whole entry, looked up): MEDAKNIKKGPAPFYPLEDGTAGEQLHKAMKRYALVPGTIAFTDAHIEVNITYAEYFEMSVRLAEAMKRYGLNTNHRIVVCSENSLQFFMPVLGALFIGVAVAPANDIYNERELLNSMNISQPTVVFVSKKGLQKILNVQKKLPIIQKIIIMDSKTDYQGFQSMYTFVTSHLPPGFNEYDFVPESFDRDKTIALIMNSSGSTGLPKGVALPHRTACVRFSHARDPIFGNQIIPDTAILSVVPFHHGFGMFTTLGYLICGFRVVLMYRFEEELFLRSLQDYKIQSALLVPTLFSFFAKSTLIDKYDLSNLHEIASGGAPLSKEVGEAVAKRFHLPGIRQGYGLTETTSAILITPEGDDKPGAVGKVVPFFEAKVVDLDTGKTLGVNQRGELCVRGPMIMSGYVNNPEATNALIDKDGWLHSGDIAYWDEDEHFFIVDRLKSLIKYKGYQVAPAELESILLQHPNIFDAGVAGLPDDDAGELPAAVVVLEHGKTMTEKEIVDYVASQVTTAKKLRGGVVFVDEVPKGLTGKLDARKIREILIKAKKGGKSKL

Experiment [15] in a line: S16 Schwann cell PMP22 intronic element beta-lactamase assay (AID 624044; calls by dose curve;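 also: 0% = DMSO and -100% = potassium clavulanate positive control; nearly all actives have a fitted effect of over 15% in size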). In a few lines:
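Rat S16 Schwann cells with beta-Lac driven by a PMP22 intronic element, compound-treated 24 h at 37 °C. LiveBLAzer FRET B/G read: 460 nm normalized to potassium clavulanate vs DMSO; 535 nm FRET as viability; concentration-effect curves classified.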

Experiment [16] in a line: qHTS of Trypanosoma Brucei Inhibitors: LOPAC Validation (AID 624147). Also: 0% is about no effect. The method in brief: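 Screened from lowest to highest concentration, compounds were pinned into TbPYK/substrate mixtures, and ADP (130 uM final) was added. Plates sat at room temperature for 45 min prior to Kinase-Glo Plus detection by luminescence.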
For experiment [17], the target named is Glucagon-like peptide 1 receptor (Homo sapiens) (UniProt P43220). As to the kind of experiment: qHTS of GLP-1 Receptor Agonists: LOPAC Validation (AID 624148).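 Also: 0% is about no effect; higher luminescence signal means agonism.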 The method in brief: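 HEK293 cells stably co-expressing a cAMP-responsive luciferase reporter and a hypersensitive GLP-1R were plated 12 h at 37 °C and exposed to compounds for 4-6 hr at 37 °C, 5% CO2. Luminescence was read 12 min after adding detection reagent.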

For experiment [18], the target named is Voltage-gated inwardly rectifying potassium channel KCNH2 (Homo sapiens) (UniProt Q12809). As to the kind of experiment: qHTS Assay for Small Molecule Inhibitors of the Human hERG Channel Activity (AID 588834).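 Also: lower thallium flux fluorescence means stronger hERG block; nearly all actives have a fitted effect of over 50% in size.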 Also: potency is read from the fitted curve at half-maximal effect. The method in brief:
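Concentration-response qHTS measuring drop in thallium-sensitive dye signal. U2OS cells carrying BacMam hERG; compound exposure ~10 min, then stimulation buffer and 2 min read at 1 sec intervals.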

Experiment [19] in a line: S16 Schwann cell viability assay (CellTiter-Glo assay) (AID 624031). Also: nearly all actives have a fitted effect of over 70% in size. Also: potency is read from the fitted curve at half-maximal effect. The method in brief: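 This viability control uses native rat S16 Schwann cells grown in DMEM plus 10% FBS. After a 24 h compound treatment at 37 °C, CellTiter-Glo luminescence reports ATP content, scaled against DMSO-treated and cell-free wells.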
Background: In ATP-based viability assays light output follows the ATP content of the culture.

Experiment [20] in a line: S16 Schwann cell PMP22 intronic element firefly luciferase assay (AID 624032). Also: nearly all actives have a fitted effect of over 30% in size. Also: potency is read from the fitted curve at half-maximal effect. The method in brief:
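Rat S16 Schwann cells stably carrying a PMP22 intronic element-driven Fluc reporter were seeded overnight, then exposed to compounds for 24 h at 37 °C. Luminescence was normalized to PTC124 (positive control) and DMSO (0% activity).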

Values joined by “and” are separate entries in the source; they are usually repeats but may differ in a detail not shown here. Equal values may be shown once. Inconclusive results are not listed. Active and inactive are the calls of the source. Unless noted, calls follow the shape of the dose curve; as a rule, active = well fitted curve in the direction sought with a large enough effect; inconclusive = small, poorly fitted or top-dose-only effect, or another doubt; inactive = no such curve, though single readings can be large; an effect the other way counts as inactive or inconclusive.

Voltage-gated inwardly rectifying potassium channel KCNH2 (Homo sapiens), sequence (Q12809 whole entry, looked up): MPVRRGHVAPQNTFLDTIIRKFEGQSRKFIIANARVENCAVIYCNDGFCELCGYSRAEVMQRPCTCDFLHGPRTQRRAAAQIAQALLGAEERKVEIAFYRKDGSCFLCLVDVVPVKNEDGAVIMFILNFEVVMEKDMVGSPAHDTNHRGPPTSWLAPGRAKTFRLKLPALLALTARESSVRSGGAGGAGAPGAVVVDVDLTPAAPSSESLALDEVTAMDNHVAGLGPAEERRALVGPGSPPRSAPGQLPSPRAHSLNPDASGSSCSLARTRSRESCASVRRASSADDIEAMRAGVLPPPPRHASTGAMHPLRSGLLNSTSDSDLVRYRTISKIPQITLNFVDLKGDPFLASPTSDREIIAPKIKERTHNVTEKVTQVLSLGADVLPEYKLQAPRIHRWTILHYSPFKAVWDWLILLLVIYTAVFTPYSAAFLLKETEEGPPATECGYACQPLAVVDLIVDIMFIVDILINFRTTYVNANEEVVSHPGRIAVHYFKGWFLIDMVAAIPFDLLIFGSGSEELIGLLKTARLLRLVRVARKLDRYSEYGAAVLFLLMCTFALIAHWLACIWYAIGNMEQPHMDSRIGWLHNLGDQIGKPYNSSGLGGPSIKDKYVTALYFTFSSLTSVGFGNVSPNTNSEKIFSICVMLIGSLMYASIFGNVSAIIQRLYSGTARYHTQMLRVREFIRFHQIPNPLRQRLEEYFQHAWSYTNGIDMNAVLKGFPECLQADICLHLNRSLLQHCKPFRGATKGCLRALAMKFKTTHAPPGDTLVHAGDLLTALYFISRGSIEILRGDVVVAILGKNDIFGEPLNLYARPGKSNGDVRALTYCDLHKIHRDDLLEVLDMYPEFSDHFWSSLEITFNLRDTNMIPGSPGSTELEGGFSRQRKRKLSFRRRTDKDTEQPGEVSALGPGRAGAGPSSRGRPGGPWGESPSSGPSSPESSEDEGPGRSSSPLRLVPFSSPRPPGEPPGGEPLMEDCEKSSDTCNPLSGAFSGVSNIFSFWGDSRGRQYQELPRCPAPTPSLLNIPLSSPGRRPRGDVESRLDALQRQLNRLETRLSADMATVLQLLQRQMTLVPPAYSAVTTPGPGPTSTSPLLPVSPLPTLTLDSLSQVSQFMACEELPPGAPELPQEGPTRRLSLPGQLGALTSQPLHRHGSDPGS

`NNC(=O)c1ccncc1`: the activation in [1] is -1.09% (inactive). The outcome in experiment [2], in [4], in [5], in experiment [7], in [9] and in [10] was inactive. For the same compound, the max response was 0.593% in experiment [3], 1.41% in [8], 1.75% in experiment [11] and 3.12% (inactive) in experiment [12]. Moreover, the Potency result in experiment [6] and in experiment [14] was “inactive” each time. For the same compound, the activity change % (negative = inhibition) in experiment [13] was 10.5% (inactive).
Consider `N[C@@H](Cc1ccc(O)c(O)c1)C(=O)O`, for which the activation in [1] was -2.15% (inactive). For the same compound, the result in experiment [2], in experiment [5], in [7], in experiment [9], in experiment [10] and in experiment [16] was inactive. The result in experiment [17] was inactive. Further, the Potency result in [6] and in experiment [15] was “inactive” each time. For the same compound, the max response was -21.2% in experiment [8], -19.3% in experiment [11] and 0.985% (inactive) in experiment [12]. Further, the activity change % (negative = inhibition) in experiment [13] is -11.9% (inactive).
For the compound `Cc1nnc(NS(=O)(=O)c2ccc(N)cc2)s1`, the result in experiment [5], in [7], in experiment [9] and in experiment [10] was inactive. Besides, the results for the max response in experiment [8], in experiment [11] and in experiment [12] were -10.5%, -2.81% and -2.27% (inactive), respectively. The activity change % (negative = inhibition) in experiment [13] was -6.41% (inactive). Besides, the Potency result in [18], in experiment [14], in experiment [19] and in [20] was “inactive” throughout.
For the compound `Cn1c(=O)c2c(ncn2CC(O)CO)n(C)c1=O` (stereo unspecified), the Potency result in experiment [18] is “inactive”.
Take `CN(C)CCc1c[nH]c2ccc(C[C@H]3COC(=O)N3)cc12`: in experiment [18], the Potency entry is “inactive”.
`NC(N)=NC(N)=NCCc1ccccc1`: in experiment [1], the activation was 10% (inactive) and -5.38% (inactive). For the same compound, the max response in experiment [3] is -11.9% and 9.95%; in experiment [8], 8.58% and 2.73%; in experiment [11], 0.584% and 0.821%; in experiment [12], 19.7% (inactive) and -15.5% (inactive). The compound was classed as inactive in experiment [4], in [5], in [9] and in experiment [10]. In addition, the Potency result in [6], in experiment [18], in [14], in experiment [19] and in experiment [20] was “inactive” throughout.
For `CN(C)c1ccc(C(=C2C=CC(=[N+](C)C)C=C2)c2ccc(N(C)C)cc2)cc1`, the activation in [1] was -0.396% (inactive) and -10.9% (inactive). For the same compound, the Potency is 44.7 µM (active) in experiment [6]; 28.2 µM (active) in [13]; 10 µM (active) and 12.6 µM (active) in experiment [18]; 12.8 µM (active) in experiment [14]; 9.07 µM (active) in [19]; 9.07 µM (active) in experiment [20]. Further, the result in experiment [7] and in [10] was inactive.
Take `OC(Cn1cncn1)(Cn1cncn1)c1ccc(F)cc1F`: the activation in [1] is 0.0878% (inactive). For the same compound, the compound was called inactive in [2], in experiment [5], in [7], in experiment [9] and in [10]. In addition, the Potency entry in experiment [6], in [18], in experiment [14], in experiment [19], in experiment [20] and in experiment [15] was “inactive” each time. For the same compound, the max response in experiment [8] was -28.2%; in experiment [11] it was -2.01%; in experiment [12] it was 6.23% (inactive). For the same compound, in experiment [13], the activity change % (negative = inhibition) is -14.2% (inactive).
